Experimental data taken from PubChem BioAssay AID1211 (NMMLSC, 2008).
Calls of active or inactive are those of the source. How the calls were made is not given here.

Biological target: Estrogen receptor (Homo sapiens) (UniProt P03372)
Assay: ERalpha ligand binders by competition, primary screen, cell-based, Cos7 ERalpha-GFP, flow cytometry (AID 1211);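 further: 0% = DMSO vehicle wells and 100% = no E2-Alexa633 signal left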
Conditions: fluorescent ligand competition, stronger effect = higher value

Estrogen receptor (Homo sapiens), sequence (P03372 whole entry, looked up): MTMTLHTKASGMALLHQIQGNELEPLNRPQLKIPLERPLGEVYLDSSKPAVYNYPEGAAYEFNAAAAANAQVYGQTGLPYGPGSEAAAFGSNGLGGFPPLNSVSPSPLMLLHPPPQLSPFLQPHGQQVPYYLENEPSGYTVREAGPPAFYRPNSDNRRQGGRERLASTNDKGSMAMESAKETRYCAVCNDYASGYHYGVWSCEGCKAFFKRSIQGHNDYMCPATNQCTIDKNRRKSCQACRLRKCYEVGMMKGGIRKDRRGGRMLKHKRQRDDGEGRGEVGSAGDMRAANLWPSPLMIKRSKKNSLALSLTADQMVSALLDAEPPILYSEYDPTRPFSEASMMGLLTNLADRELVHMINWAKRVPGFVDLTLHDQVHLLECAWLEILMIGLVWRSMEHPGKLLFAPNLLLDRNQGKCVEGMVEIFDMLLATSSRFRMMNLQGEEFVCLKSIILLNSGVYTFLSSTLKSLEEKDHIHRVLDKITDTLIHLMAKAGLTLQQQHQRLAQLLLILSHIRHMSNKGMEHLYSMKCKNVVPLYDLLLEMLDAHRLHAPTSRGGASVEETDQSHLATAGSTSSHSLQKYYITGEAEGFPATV

Compound	inhibition of ligand binding (at 10 µM)	inhibition of ligand binding (binding inhibition, at 0.1 µM) [%]
Brc1cc2c(cc1C1Nc3ccccc3C3C=CCC31)OCO2 (stereo not drawn)	0% (inactive)	14
Cc1ccc(C(=O)Nc2nc(-c3cccnc3)cs2)o1	29% (inactive)	20
Cc1oc2c(C)c(O)ccc2c(=O)c1-c1ccc2ccccc2n1	20% (active)	70
Cc1cc(C)c(S(=O)(=O)/N=C2\C=CC(=O)C(Cl)=C2)c(C)c1	20% (inactive)	7
Cc1ccccc1Nc1nnc(SCC(=O)NCc2ccco2)s1	40% (inactive)	11
Cc1ccc(-c2csc(NC(=O)c3ccno3)n2)cc1	60% (inactive)	29
C/C(N)=C(/C#N)C(=O)CSc1nnc(Nc2cccc(C)c2C)s1	32% (inactive)	16
CC(C)c1ccc2c(c1)[C@H]1OCC[C@H]1[C@@H](c1cccs1)N2	0% (inactive)	20
COc1ccccc1NC(=O)c1ccccc1NC(=O)c1cc(Cl)ccc1NC(=O)c1ccco1	32% (inactive)	3
COc1ccc2[nH]c3c(c2c1)CCn1c-3nc2ccccc2c1=O	25% (inactive)	36
O=C(CSc1nnc(-c2ccc(OC(F)F)cc2)o1)NC(=O)NCc1ccco1	34% (inactive)	26
CC(=O)c1cccc(NC(=O)Cc2cccs2)c1	3% (inactive)	40
Oc1ccc(N=Cc2ccc(O)c(O)c2)cc1	0% (inactive)	41
Cc1c(C(=O)OCc2ccccc2)[nH]c2c1C(=O)CC(c1ccco1)C2 (stereo not drawn)	37% (inactive)	24
CCOC(=O)c1c(/N=C/c2ccc(O)cc2O)sc2c1CCC2	58% (inactive)	42
CN1CCc2cccc3c2[C@@H]1Cc1ccc(O)c(O)c1-3	42% (inactive)	6
O=C(Nc1ccc(-c2nc3ccc(NC(=O)c4cccs4)cc3[nH]2)cc1)c1cccs1	39% (inactive)	20

Compound	inhibition of ligand binding (at 10 µM)	inhibition of ligand binding (binding inhibition, at 0.1 µM) [%]
O=C(Cn1c(=O)n(Cc2ccco2)c(=O)c2c3c(sc21)CCCCC3)Nc1ccccc1	51% (inactive)	39
CCc1oc2ccccc2c1C(=O)c1cc(Br)c(O)c(Br)c1	0% (inactive)	20
CC(C)(C)OC(=O)N1CCN(c2ccc(NC(=O)Cn3nnc(-c4ccccc4)n3)cc2)CC1	37% (inactive)	24
CCn1nnc(NC(=O)CSc2ccc(Cl)cc2)n1	7% (inactive)	10
CC1CCN(S(=O)(=O)c2ccc(NC(=O)Cc3cccs3)cc2)CC1	62% (inactive)	56
COc1cc(-c2nc3ccccn3c2/N=C/c2ccccc2)ccc1O	53% (inactive)	11
COc1ccccc1N1CCN(C(=O)c2ccc3nc(-c4ccco4)c(-c4ccco4)nc3c2)CC1	36% (active)	82
Cc1c(Cl)cccc1NS(=O)(=O)c1ccc2c(c1)C1C=CCC1C(c1ccc(C(=O)O)cc1)N2 (stereo not drawn)	55% (inactive)	1
COc1cc(NC(=O)c2cccs2)c(C(=O)OCC(=O)NCc2ccco2)cc1OC	22% (inactive)	20
COc1ccc(C2Nc3ccccc3C(=O)N2c2ccc(C)cc2)cc1COc1ccccn1 (stereo not drawn)	27% (inactive)	11
COc1ccc(NC(=O)CSc2nc3ccccc3c3nc4ccccc4n23)cc1	23% (inactive)	31
Cc1oc(-c2ccc(Cl)cc2)cc1-c1nn2c(-c3ccoc3C)nnc2s1	68% (active)	34
O=C(CSc1nnc(SCC(=O)c2ccco2)s1)c1ccco1	14% (inactive)	28
CN(/N=C/c1cccnc1)c1cnn(-c2ccc(F)c(Cl)c2)c(=O)c1Cl	24% (inactive)	15
Cc1ccccc1Nc1nnc(SCC(=O)NC(=O)NCc2ccco2)s1	63% (inactive)	50
COc1ccc2c(c1)C1C=CCC1C(c1cc3c(cc1Br)OCO3)N2 (stereo not drawn)	0% (inactive)	10
O=C(Cc1cn2ccsc2n1)OCc1nc2ccccc2s1	26% (inactive)	18
